Sfp PPTase inh = Sfp phosphopantetheinyl transferase inhibition | Q9F4F7 | Biochemical Sfp PPTase activity, qHTS | Potency, µM, actives largely listed as inhibitors | 3.5% of 310,000 active;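 also: the enzyme is Sfp with the accession as filed and its product quenches rhodamine fluorescence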
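After 15 min at room temperature with compound, 15 nM Sfp received 5 uM rhodamine-CoA plus 12.5 uM BHQ-2-ybbR (50 mM Hepes pH 7.6, 10 mM MgCl2). Rate came from the fluorescence difference over 30 min, ex 525/em 598 nm.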
HP1b binding inh = HP1-beta chromodomain-methylated histone interaction inhibition; AlphaScreen HP1-beta / biotin-H3K9me3 peptide binding; Potency, µM (top dose mostly 114 µM), hits mostly inhibitors; 0.56% of 390,000 active; AID 540317; also: nearly all actives have a fitted effect of over 70% in size
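AlphaScreen: HP1-beta (50 nM) preformed 30 min with biotin-H3(1-18)K9me3 peptide (50 nM) in PBS pH 7.4, 0.01% Tween-20. Compound added for 30 min at RT, then streptavidin donor/nickel chelate acceptor beads (10 ug/mL) for 30 min.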
JMJD2A Tudor inh = inhibitors of human JMJD2A Tudor domain | AlphaScreen JMJD2A-Tudor / H3K4me3 peptide binding | Potency, µM (highest dose often 114 µM), hits mostly inhibitors | 4.4% of 390,000 active | O75164; also: nearly all actives have a fitted effect of over 50% in size
BAZ2B block = blocks human BAZ2B. AlphaScreen BAZ2B-H3K14Ac peptide displacement. Potency, µM (doses to about 114 µM), most hits filed as inhibitors. 4.4% of 360,000 active; also: nearly all actives have a fitted effect of over 60% in size
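AlphaScreen displacement: compounds (up to 110uM) incubated 30 min at room temperature with a preformed 50 nM BAZ2B/50 nM biotinylated H3K14Ac peptide complex in PBS pH 7.4 with Tween-20. Donor and acceptor beads at 10 ug/mL final added, 20 min light-protected before reading.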
PLK1 PBD block = PLK1 (human) polo-box domain binding inhibition. P53350. Plk1 PBD binding of FITC phosphopeptide, fluorescence polarization. Potency, µM, usual class: inhibitors. 2.8% of 360,000 active. AID 720504; also: series mostly up to about 57 µM; nearly all actives have a fitted effect of over 65% in size
Target sequence (P53350 whole entry, looked up, the tested form may be a part): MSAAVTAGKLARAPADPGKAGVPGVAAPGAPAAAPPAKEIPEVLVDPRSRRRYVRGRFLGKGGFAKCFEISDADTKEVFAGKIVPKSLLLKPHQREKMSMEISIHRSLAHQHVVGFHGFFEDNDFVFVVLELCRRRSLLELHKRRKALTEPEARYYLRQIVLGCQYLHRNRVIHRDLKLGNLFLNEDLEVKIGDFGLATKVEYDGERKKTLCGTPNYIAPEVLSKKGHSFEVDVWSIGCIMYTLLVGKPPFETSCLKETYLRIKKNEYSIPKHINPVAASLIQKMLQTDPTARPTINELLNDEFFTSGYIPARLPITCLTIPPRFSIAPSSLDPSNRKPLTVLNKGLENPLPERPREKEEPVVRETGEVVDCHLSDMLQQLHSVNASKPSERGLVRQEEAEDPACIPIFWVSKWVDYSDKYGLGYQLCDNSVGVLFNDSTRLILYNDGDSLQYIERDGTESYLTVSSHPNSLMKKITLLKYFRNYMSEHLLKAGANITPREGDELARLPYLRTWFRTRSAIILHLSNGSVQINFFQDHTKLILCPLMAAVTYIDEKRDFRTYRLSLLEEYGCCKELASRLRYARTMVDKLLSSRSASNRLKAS
G9a inh = G9a (human) methyltransferase inhibition; Q96KQ7; G9a H3K9 monomethylation, AlphaScreen, 2 h; Potency, µM (titrated, usually from 102 µM), actives largely listed as inhibitors; 8.8% of 350,000 active; also: nearly all actives have a fitted effect of over 75% in size
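Compounds were preincubated with 20 nM G9a for 15 min, after which biotinylated H3K9 peptide (500 nM) and SAM (20 uM) started a 2 h room-temperature reaction. Monomethylated product was quantified by antibody-based AlphaScreen chemiluminescence.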
Numbers stand for hits; 0 = inactive; ? = inconclusive; - = no result shown; [ ] = another dose, or the depositor's remark. Sampled rows, rich in hits. Any-hit rate of the full collection: about 12%. Calls follow the shape of the dose curve; as a rule, active = well fitted curve in the direction sought with a large enough effect; inconclusive = small, poorly fitted or top-dose-only effect, or another doubt; inactive = no such curve, though single readings can be large; an effect the other way counts as inactive or inconclusive.

SMILES	Sfp PPTase inh	HP1b binding inh	JMJD2A Tudor inh	BAZ2B block	PLK1 PBD block	G9a inh
C(=C\c1ccccc1)/CSc1nnc(-c2cnccn2)n1Cc1ccco1	35µM	0	?	0	0	10µM
CS(=O)(=O)C1=NSC2=NC(=O)/C(=C\c3ccc(OC(=O)c4ccco4)c(Br)c3)C(=N)N21	0	0	?	56.2µM	23.8µM	20µM
C=C(C)CSc1nnc([C@@H]2CCCN2)o1	?	0	50.1µM	50.1µM	0	?
CCC(CO)NCc1ccc(OC2CCCC2)cc1 (centres undefined)	0	0	0	0	0	0
COc1ccc(CCNc2ncnc3c2c(C)c(C)n3CCCN(C)C)cc1OC	0	0	?	0	0	?
Cc1cccc(CN2CCc3c([nH]c4ccccc34)C2C(C)(C)C)n1 (centres undefined)	0	0	?	?	0	-
N#C/C(=C\c1ccc(C(=O)O)cc1)S(=O)(=O)c1cc(Br)ccc1Br	0	0	0	?	11µM	?
S=C1NC2=C(CCC/C2=C\c2ccc(Cl)cc2)C(c2ccc(Cl)cc2)N1 (centres undefined)	7.9µM	0	0	0	?	-
c1ccc(C2CCC(N3CCN(c4ccccc4)CC3)CC2)cc1 (centres undefined)	0	0	?	?	0	56µM
Cc1ccc2c(C)c(C)c(=O)n(C)c2c1	-	0	0	-	0	-
O=C(NN=C1CCCCC1)c1ccccc1OCc1ccc(F)cc1	0	0	0	0	0	0
COc1cc2c(cc1OC)-c1cc(Nc3ccc(C(=O)O)cc3)nc(=O)n1CC2	0	?	?	71µM	0	?
O=C(Nc1ccc(N2CCCC2)cc1)c1cc([N+](=O)[O-])ccc1N1CCOCC1	0	?	45µM	?	0	-
CCOC(=O)c1c(C)[nH]c(C(=O)OC)c1CCC(=O)OC	0	0	0	?	0	0[12.7 µM]
O=C1CC(c2ccccc2)CC(O)=C1C=Nc1ccccc1O (centres undefined)	0	0	0	0	0	0
COc1ccccc1-c1nc(C#N)c(N2CCCCCC2)o1	?	0	?	?	0	45µM
Cc1nn(-c2ccccc2)c(OC(=O)C(C)C)c1Sc1ccc(Cl)cc1	-	0	0	0	-	4.5µM
Cc1ccc(Nc2c(-c3c[nH]c4ccccc34)nc3cc(C)ccn23)cc1	-	?	25.1µM	?	-	?
O=C1NC(=S)N/C1=C/c1cccc([N+](=O)[O-])c1	0	0	0	0	0	0
CCCCCc1cc(=O)oc2c(C(CCN3CCN(c4ccccc4)CC3)c3ccc(N(C)C)cc3)c(OC)cc(OC)c12 (centres undefined)	0	?	22.4µM	6.31µM	0	?
CC(C(=O)Nc1ccc2c(c1)OCO2)N(C)CC(=O)Nc1ccc(Cl)cc1 (centres undefined)	-	?	2.2µM	-	0	-
CC1CCc2[nH]c3ccc(C(=O)O)cc3c2C1 (centres undefined)	0	0	0	0	0	-
COc1cc(C2C(C#N)=C(N)Oc3cc(O)ccc32)cc2c1OCO2 (centres undefined)	79µM	?	0[11.4 µM]	0	0	0
CC(C)N1CCc2c(sc(N)c2C#N)C1	0	0	0	0	0	?
O=C(Oc1ccc(N(Cc2cccs2)C2=NS(=O)(=O)c3ccccc32)cc1)c1ccccc1Cl	0	?	?	0	2.7µM	0
SMILES	Sfp PPTase inh	HP1b binding inh	JMJD2A Tudor inh	BAZ2B block	PLK1 PBD block	G9a inh
NC(=O)c1sc2nc3c(cc2c1N)CCC3	0	0	0	0	0	0
Cc1ccccc1NC(=O)CCS(=O)(=O)c1ccc(Br)s1	0	0	0	?	0	45µM
OCCCc1nc2n(n1)C(c1ccccc1)C=C(c1ccc(F)cc1)N2 (centres undefined)	0	0	0	0	0	?
COc1ccc(/C=C/c2cc(OC)c(OC)cc2CC[N+](C)(C)C)cc1	0	-	-	-	-	-
COc1ccc(/C=C2\Oc3cc(OCC(=O)N4CCC(C(=O)O)CC4)ccc3C2=O)c(OC)c1	0	0	0	0	0	-
Nn1c(SCC(=O)Nc2ccc3c(c2)OCO3)nnc1-c1ccc(Cl)cc1	0	0	0	0	0	0
Cc1nn(-c2ccccc2)c(C)c1/C=N/N1CCN(c2ccccn2)CC1	79.4µM	?	?	44.7µM	0	?
CCN(Cc1ccncc1)Cc1nc(Cc2ccccc2Cl)no1	0	0	0	0	0	0
